The campaign covered roughly 59,000 compounds. About 6,200 (11%) were called active. Inconclusive results (about 9%) are left out. Rule as the data show it: active = max dye-equivalent concentration above about 10 nM; inconclusive = mostly about 1.1 nM to 9.6 nM; inactive = weaker than that. What follows is part of a selection rich in actives, with near analogues and random picks from the rest. A structure can be active in one record and inactive in another.

A short description of the assay: qHTS Assay for Spectroscopic Profiling in 4-MU Spectral Region. As to conditions: compound autofluorescence, 340/450 nm, 4-MU equivalents; active compounds read high. The method, boiled down:
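Compounds in 100 mM Tris, pH 8.0, incubated 15 min at room temperature, then fluorescence read at 340 nm excitation/450 nm emission. Signal converted to 4-MU dye-equivalent concentration using an on-plate six-point 4-MU standard curve.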
(Quantitative high-throughput screening tests each substance at several concentrations.)
In the case of `CC(=O)c1ccc(N2C(=NC(=O)C(C)C)SC3CS(=O)(=O)CC32)cc1` (configuration not stated), the max dye-equivalent concentration result was “inactive”.

`O/N=C(\c1ccc2c(c1)OCCO2)C1CCCCC1`: the max dye-equivalent concentration result is “inactive”. Still for that read-out and setting: the same measure for `CC(C)(C)c1cc(C(=O)NCc2cccnc2)ccn1`: “inactive”; for `COc1ccccc1CNc1ncnc2ccc(-c3c(C)noc3C)cc12`: “inactive”. The same measure, in the same setting: the value for `O=S(=O)(NCc1cccnc1)c1ccc(Br)s1` was “inactive”; that for `O=C(NCc1cn2ccsc2n1)Nc1cccc(Cl)c1` was “inactive”; that for `Fc1ccc2nc(-c3ccccc3)nc(SCc3nnc(-c4ccccc4)o3)c2c1` was 29 nM (active). Still for that read-out and setting: the same measure for `CCOc1ccc(N=NS(=O)(=O)O)cc1`: “inactive”; for `CCOC(=O)CSc1nc2c(sc(=S)n2CCc2ccccc2)c(=O)n1Cc1ccco1`: “inactive”. `CCN(CC)CCNC(=O)c1cc(S(C)(=O)=O)ccc1OC`: the max dye-equivalent concentration is 10 nM (active) and the result was inactive. For `COc1ccc(OC)c([C@H](O)CNC(=O)CN)c1`, the max dye-equivalent concentration entry was “inactive”.

With `CCCCOC(=O)NCN1C(=O)C2C3C=CC(C3)C2C1=O` (configuration not stated), the max dye-equivalent concentration entry is “inactive”. Still for that read-out and setting: the value for `CC1(C)NC(=O)N(CCOc2cccc(Oc3ccccc3)c2)C1=O` was “inactive”; that for `O=C(O)C1CC(=O)N(Cc2cccnc2)C1` (configuration not stated) was “inactive”; that for `CCOc1cc(N2CCOCC2)c(OCC)cc1NC(=O)COc1cccc2cccnc12` was 16 nM (active). For the compound `CCc1nnc(NC(=O)C2CCCN2S(=O)(=O)c2ccccc2)s1` (configuration not stated), the max dye-equivalent concentration is 18 nM (active).

Turning to `O=C(CC(Cc1ccccc1)C(=O)O)NCCc1ccc2c(c1)OCO2` (configuration not stated), the max dye-equivalent concentration result was “inactive”. Take `O=C(Nc1cccc(OCC(=O)N2CCOCC2)c1)C1CCCCC1`: the max dye-equivalent concentration entry is “inactive”. Turning to `CS(=O)(=O)N(Cc1nc2sc3c(c2c(=O)[nH]1)CCCC3)C1CCCCC1`, the max dye-equivalent concentration is 34 nM (active).

On to `COc1c(C)cccc1C(=O)Nc1cc(Cl)ccc1N1CCOCC1`, for which the max dye-equivalent concentration entry was “inactive”. Still for that read-out and setting: the same measure for `CCOC(=O)C1(C(F)(F)F)N=C(N(C)C)OC(N(C)C)=N1`: “inactive”; for `COCCOC(=O)C1=C(C)Nc2nc(C)nn2C1c1ccccc1` (configuration not stated): “inactive”; for `CCCCCOC(=O)C1=C(C)Nc2nnnn2C1c1ccc(OC)c(OC)c1OC` (configuration not stated): “inactive”.

On to `CCOc1ccc(CNC(=O)C2CCC(=O)N2C2CCCC2)cc1OC` (configuration not stated), for which the max dye-equivalent concentration result is “inactive”. Consider `COc1ccc(F)cc1S(=O)(=O)Nc1ccc2c(c1)OCO2`, for which the max dye-equivalent concentration entry is “inactive”. Regarding `O=C(Nc1ccc2c(c1)OCCO2)c1ccncc1`, the max dye-equivalent concentration entry is “inactive”. Still for that read-out and setting: the value for `Cc1ccc(S(=O)(=O)N2CCC(C(=O)N[C@@H](C)C(=O)NCc3ccccc3)CC2)cc1` was “inactive”; that for `O=c1[nH]c(-c2cccs2)nc2ccccc12` was “inactive”; that for `CCOc1ccc2nc(NC(=O)CSc3nc4c(c(=O)n(C)c(=O)n4C)n3CC)sc2c1` was “inactive”. Consider `O=C(CCc1ccccc1)Nc1cccc(-c2nnc(-c3ccco3)o2)c1`, for which the max dye-equivalent concentration entry is “inactive”.

Take `O=c1[nH]c(-c2ccccc2)c(-c2ccccc2)[nH]1`: the max dye-equivalent concentration was 18 nM (active).

Consider `OCCCNCc1ccccn1`, for which the max dye-equivalent concentration entry is “inactive”. As to `COc1cccc(CN2C(=O)CCC2(C)C(=O)NC2CCCCCC2)c1` (configuration not stated), the max dye-equivalent concentration result was “inactive”. Turning to `COc1cc2cc(CN(CCN3CCCC3)C(=O)Nc3ccccc3Cl)c(=O)[nH]c2cc1OC`, the max dye-equivalent concentration is 250 nM (active). The same measure, in the same setting: the same measure for `CC(C)NC(=O)N1CC[C@@]2(CCCN(C(=O)c3cccn3C)C2)C1`: “inactive”; for `COc1ccc(N(CC(=O)NC(C)(C)C)C(=O)c2ccco2)cc1`: “inactive”; for `Cc1cc2nc(-c3ccc(NC(=O)c4cccnc4)cc3)oc2cc1C`: 15 nM (active).

For the compound `CCOC(=O)c1cc2n(c1N)-c1ccccc1C2=O`, the max dye-equivalent concentration result is “inactive”. On the same count and under the same terms, the same measure for `CCOc1ccc2[nH]c(=O)c(CN(Cc3nnnn3CCc3ccccc3)CC3CCCO3)cc2c1` (configuration not stated): 76 nM (active).

Consider `COc1ccccc1Cc1nc(-c2ccc(C)cc2)no1`, for which the max dye-equivalent concentration was 16 nM (active). With `Cc1ccc(Cn2nnc3c(=O)n(CC(=O)N4CCCCC4)cnc32)cc1`, the max dye-equivalent concentration entry is “inactive”. In the case of `CCOC(=O)c1cnc(SCC(=O)NCc2ccco2)nc1N`, the max dye-equivalent concentration entry was “inactive”. Same read-out and setting: the same measure for `O=C(NC1CCCCC1)C1c2ccccc2C(=O)N1Cc1ccco1` (configuration not stated): “inactive”; for `CCCCNC(=O)c1ccccc1NC(=O)c1ccccc1N(C)S(C)(=O)=O`: “inactive”.

`COCC(C)NC(=O)c1ccc(Cl)c(Cl)c1` (configuration not stated): the max dye-equivalent concentration result was “inactive”.

On to `COc1ccc(OC)c(-n2cc3c(=O)n(C)c(=O)n(C)c3c2)c1`, for which the max dye-equivalent concentration entry is “inactive”.

Turning to `COc1ccc(-n2c(C)cc(C(=O)CSc3nnc(-c4cccs4)o3)c2C)cc1`, the max dye-equivalent concentration entry was “inactive”.

For the compound `COC(=O)c1cccc(NC(=O)CSc2nc(C)cc(=O)[nH]2)c1`, the max dye-equivalent concentration entry is “inactive”.

In the case of `CCCOc1ccc(NC(=O)C2CCCNC2=O)cc1` (configuration not stated), the max dye-equivalent concentration entry was “inactive”. In the case of `O=C(NC1CC2CCCC(C1)N2C(=O)N1CCCCC1)C1CCCCC1` (configuration not stated), the max dye-equivalent concentration entry was “inactive”. Still for that read-out and setting: the same measure for `Cc1nc2ccc(NC(=O)N3CCC(c4ccccc4)C3)cc2nc1C` (configuration not stated): 550 nM (active).
